PubChem BioAssay (EPA / NIEHS)
Records with an inconclusive call do not appear. Calls of active or inactive are those of the source. Rule for the calls: active = hit-call score of the fitted dose curve at least 0.9, where 1 is the maximum; inconclusive = response in the unintended direction; inactive = score below 0.9.

Legend:
[1] = target: human Opioid Receptor Delta 1 (Opiate D1), OPRD1 (gene 4985) (UniProt P41143); experiment: NVS_GPCR_hOpiate_D1: NovaScreen (NVS) G Protein-Coupled Receptor Assay for human Opioid Receptor Delta 1 (Opiate D1) (AID 2283280)
human Opioid Receptor Delta 1 (Opiate D1), OPRD1 (gene 4985), sequence (P41143 whole entry, looked up): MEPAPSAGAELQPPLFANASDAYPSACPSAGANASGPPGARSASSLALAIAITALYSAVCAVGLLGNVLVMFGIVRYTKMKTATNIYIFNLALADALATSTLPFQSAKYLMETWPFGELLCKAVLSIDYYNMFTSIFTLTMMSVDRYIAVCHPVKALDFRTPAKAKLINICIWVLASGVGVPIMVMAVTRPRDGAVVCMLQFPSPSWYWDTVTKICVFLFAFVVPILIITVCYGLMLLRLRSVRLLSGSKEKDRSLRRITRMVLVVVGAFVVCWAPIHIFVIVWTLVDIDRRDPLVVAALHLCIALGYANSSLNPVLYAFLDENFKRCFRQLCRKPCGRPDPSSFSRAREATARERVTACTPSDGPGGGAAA
Summary of the method: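 Membrane preparations from CHO cells bearing the human receptor were incubated 1 h with test chemical, and bound radioligand was counted after filtration. Actives from 25 uM duplicate screening were retested in concentration-response.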

[2] = target: rat Serotonin, 5-Hydroxytryptamine Receptor 1 (5HT1), Non-Selective Binding, Htr1a (gene 24473) (UniProt P19327); experiment: NVS_GPCR_r5HT1_NonSelective: NovaScreen (NVS) G Protein-Coupled Receptor Assay for rat Serotonin, 5-Hydroxytryptamine Receptor 1 (5HT1), Non-Selective Binding (AID 2283286)
rat Serotonin, 5-Hydroxytryptamine Receptor 1 (5HT1), Non-Selective Binding, Htr1a (gene 24473), sequence (P19327 whole entry, looked up): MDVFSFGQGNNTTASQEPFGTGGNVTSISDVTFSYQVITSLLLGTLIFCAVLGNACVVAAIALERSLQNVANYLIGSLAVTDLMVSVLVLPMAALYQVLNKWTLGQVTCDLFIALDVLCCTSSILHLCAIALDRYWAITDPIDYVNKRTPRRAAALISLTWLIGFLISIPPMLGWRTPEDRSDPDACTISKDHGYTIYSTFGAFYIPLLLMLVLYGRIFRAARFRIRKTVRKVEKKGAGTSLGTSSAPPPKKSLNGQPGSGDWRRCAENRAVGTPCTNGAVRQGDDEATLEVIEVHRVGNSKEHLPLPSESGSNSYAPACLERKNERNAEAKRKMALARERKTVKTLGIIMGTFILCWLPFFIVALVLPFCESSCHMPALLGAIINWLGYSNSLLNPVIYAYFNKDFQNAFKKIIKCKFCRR
Summary of the method: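 Binding of a radioligand to rat cortex membranes is read by filtration and scintillation counting after 1 h. Compounds were screened at 25 uM in duplicate. Actives were then titrated to a top of 50 uM. DMSO is the baseline.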

[3] = target: human Neurokinin, NK2 Receptor, TACR2 (gene 6865) (UniProt P21452); experiment: NVS_GPCR_hNK2: NovaScreen (NVS) G Protein-Coupled Receptor Assay for human Neurokinin, NK2 Receptor (AID 2283278);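 note: actives reduce bound radioligand signal relative to DMSO baseline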
human Neurokinin, NK2 Receptor, TACR2 (gene 6865), sequence (P21452 whole entry, looked up): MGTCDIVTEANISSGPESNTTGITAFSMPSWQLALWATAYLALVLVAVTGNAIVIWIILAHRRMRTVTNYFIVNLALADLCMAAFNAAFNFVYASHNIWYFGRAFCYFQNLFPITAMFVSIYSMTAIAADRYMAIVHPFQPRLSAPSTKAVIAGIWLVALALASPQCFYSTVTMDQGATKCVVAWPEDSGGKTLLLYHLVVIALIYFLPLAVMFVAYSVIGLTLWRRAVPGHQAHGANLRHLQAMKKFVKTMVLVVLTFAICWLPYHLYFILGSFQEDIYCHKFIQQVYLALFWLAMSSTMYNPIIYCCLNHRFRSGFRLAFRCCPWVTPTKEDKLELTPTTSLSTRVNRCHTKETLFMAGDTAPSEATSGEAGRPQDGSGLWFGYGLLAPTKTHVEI
Summary of the method: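 Cell-free radioligand binding using receptor protein extracted from CHO cells; readings taken 4 hours after chemical dosing by filter-based scintillation counting. Primary screen ran single concentration (25 uM) in duplicate; actives followed up in concentration series, loss-of-signal versus DMSO baseline.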

[4] = target: human Orphanin, Opioid Related Nociceptin Receptor 1 (ORL1), OPRL1 (gene 4987) (UniProt P41146); experiment: NVS_GPCR_hORL1: NovaScreen (NVS) G Protein-Coupled Receptor Assay for human Orphanin, Opioid Related Nociceptin Receptor 1 (ORL1) (AID 2283283)
human Orphanin, Opioid Related Nociceptin Receptor 1 (ORL1), OPRL1 (gene 4987), sequence (P41146 whole entry, looked up): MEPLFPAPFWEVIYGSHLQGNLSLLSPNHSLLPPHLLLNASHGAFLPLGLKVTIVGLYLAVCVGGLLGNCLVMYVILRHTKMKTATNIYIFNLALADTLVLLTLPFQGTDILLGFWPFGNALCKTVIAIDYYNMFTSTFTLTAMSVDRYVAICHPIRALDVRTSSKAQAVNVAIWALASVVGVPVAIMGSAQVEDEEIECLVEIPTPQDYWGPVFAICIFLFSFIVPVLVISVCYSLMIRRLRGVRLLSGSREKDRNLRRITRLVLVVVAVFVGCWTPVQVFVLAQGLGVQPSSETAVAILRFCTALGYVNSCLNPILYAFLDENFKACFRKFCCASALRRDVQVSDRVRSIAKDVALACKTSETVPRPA
Summary of the method: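 Cell-free binding using HEK293-derived receptor protein: radioligand displacement measured by filter scintillation 1 hour after dosing. Primary testing at 25 uM in duplicate, followed by singleton concentration series up to 50 uM; DMSO served as negative control.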

[5] = target: human Thromboxane A2 Receptor (TXA2), TBXA2R (gene 6915) (UniProt P21731); experiment: NVS_GPCR_hTXA2: NovaScreen (NVS) G Protein-Coupled Receptor Assay for human Thromboxane A2 Receptor (TXA2) (AID 2283282);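 note: actives reduce bound radioligand signal relative to DMSO baseline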
human Thromboxane A2 Receptor (TXA2), TBXA2R (gene 6915), sequence (P21731 whole entry, looked up): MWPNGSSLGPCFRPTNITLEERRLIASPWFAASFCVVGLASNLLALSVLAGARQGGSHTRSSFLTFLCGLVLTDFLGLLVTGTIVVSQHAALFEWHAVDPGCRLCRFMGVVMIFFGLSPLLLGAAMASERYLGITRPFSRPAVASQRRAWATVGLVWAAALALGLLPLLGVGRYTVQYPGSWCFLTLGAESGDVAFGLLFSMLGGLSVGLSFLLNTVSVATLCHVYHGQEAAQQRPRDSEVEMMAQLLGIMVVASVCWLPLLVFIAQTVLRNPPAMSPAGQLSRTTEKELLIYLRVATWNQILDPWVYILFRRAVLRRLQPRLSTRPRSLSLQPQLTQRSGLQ
Summary of the method: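 Cell-free radioligand binding on membrane protein from human platelets; radioligand displacement read by filter-based scintillation counting after 1 h. Primary screen in duplicate at 25 uM, actives then run in concentration series; loss of signal versus DMSO.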

[6] = target: mouse Cholecystokinin, CCK1 Receptor (CCKA), Cckar (gene 12425) (UniProt O08786); experiment: NVS_GPCR_mCCKAPeripheral: NovaScreen (NVS) G Protein-Coupled Receptor Assay for mouse Cholecystokinin, CCK1 Receptor (CCKA) (AID 2283285)
mouse Cholecystokinin, CCK1 Receptor (CCKA), Cckar (gene 12425), sequence (O08786 whole entry, looked up): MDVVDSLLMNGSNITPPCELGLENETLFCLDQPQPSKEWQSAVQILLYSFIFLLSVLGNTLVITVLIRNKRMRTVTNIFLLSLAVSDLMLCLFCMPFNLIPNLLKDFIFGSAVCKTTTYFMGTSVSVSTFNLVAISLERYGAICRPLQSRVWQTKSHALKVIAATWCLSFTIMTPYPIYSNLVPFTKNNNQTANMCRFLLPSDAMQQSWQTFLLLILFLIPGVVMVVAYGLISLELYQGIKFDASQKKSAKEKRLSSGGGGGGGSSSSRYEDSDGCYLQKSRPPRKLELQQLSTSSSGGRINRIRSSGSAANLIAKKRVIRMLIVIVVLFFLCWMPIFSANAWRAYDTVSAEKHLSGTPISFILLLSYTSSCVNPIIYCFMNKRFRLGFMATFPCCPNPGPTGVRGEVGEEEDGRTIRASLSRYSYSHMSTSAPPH
Summary of the method: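 Chemicals were first screened in duplicate at 25 uM, with those meeting threshold (e.g., 30% inhibition) retested in singleton concentration series to 50 uM maximum. Binding of radioligand to mouse pancreatic membranes was read after 2 h by filtration and scintillation counting.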

[7] = target: human Neurotensin Receptor (NTS), NTSR1 (gene 4923) (UniProt P30989); experiment: NVS_GPCR_hNTS: NovaScreen (NVS) G Protein-Coupled Receptor Assay for human Neurotensin Receptor (NTS) (AID 2283279)
human Neurotensin Receptor (NTS), NTSR1 (gene 4923), sequence (P30989 whole entry, looked up): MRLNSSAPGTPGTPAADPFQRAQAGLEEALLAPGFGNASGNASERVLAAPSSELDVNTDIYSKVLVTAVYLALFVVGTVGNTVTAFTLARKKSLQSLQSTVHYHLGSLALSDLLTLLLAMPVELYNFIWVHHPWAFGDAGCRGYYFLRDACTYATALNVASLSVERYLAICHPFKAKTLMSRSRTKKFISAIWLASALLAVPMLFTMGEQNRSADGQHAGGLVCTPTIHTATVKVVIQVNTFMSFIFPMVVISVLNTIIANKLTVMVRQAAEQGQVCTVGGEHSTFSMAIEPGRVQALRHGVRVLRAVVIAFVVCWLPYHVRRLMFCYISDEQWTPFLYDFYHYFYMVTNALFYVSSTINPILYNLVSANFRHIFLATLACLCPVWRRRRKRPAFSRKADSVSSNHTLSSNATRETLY
Summary of the method: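 Compounds competed with a radiolabelled ligand for binding to CHO-derived human neurotensin receptor; bound signal counted after filtration, 1 h. Screened first at a single concentration of 25 uM in duplicate, then concentration series to 50 uM maximum for actives.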

[8] = target: Neuropeptide Y receptor type 2 (Homo sapiens) (UniProt P49146); experiment: NVS_GPCR_hNPY2: NovaScreen (NVS) G Protein-Coupled Receptor Assay for human Neuropeptide Receptor Y2 (NPY2) (AID 2283277)
Neuropeptide Y receptor type 2 (Homo sapiens), sequence (P49146 whole entry, looked up): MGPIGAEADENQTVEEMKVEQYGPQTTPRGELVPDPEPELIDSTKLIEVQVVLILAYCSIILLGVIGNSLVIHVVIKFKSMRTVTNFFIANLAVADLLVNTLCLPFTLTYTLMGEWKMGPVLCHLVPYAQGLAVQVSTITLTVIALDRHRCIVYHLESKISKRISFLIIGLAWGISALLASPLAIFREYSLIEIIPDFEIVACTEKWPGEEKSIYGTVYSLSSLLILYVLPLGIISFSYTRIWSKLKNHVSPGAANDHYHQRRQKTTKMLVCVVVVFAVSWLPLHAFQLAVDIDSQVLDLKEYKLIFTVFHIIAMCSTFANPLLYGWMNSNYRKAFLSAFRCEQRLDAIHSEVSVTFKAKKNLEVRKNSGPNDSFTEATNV
Summary of the method: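 Chemicals were first tested in duplicate at 25 uM, then actives in singleton concentration series to 50 uM. Tracer binding to SK-N-MC-derived protein measured cell-free after 1 h via filter scintillation; signal loss relative to DMSO.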

[9] = tested on: rabbit Platelet Activating Factor Receptor (PAF), gene 100354046; experiment: NVS_GPCR_rabPAF: NovaScreen (NVS) G Protein-Coupled Receptor Assay for rabbit Platelet Activating Factor Receptor (PAF) (AID 2283287)
Summary of the method: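 Rabbit platelet membrane preparation; radioligand displacement read by filter-based scintillation counting 1 h after dosing, loss of signal versus DMSO. Primary screen in duplicate at 25 uM, actives followed up in concentration series.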

[10] = target: human Purinergic Receptor P2Y, P2RY1 (gene 5028) (UniProt P47900); experiment: NVS_GPCR_hPY2: NovaScreen (NVS) G Protein-Coupled Receptor Assay for human Purinergic Receptor P2Y (AID 2283281)
human Purinergic Receptor P2Y, P2RY1 (gene 5028), sequence (P47900 whole entry, looked up): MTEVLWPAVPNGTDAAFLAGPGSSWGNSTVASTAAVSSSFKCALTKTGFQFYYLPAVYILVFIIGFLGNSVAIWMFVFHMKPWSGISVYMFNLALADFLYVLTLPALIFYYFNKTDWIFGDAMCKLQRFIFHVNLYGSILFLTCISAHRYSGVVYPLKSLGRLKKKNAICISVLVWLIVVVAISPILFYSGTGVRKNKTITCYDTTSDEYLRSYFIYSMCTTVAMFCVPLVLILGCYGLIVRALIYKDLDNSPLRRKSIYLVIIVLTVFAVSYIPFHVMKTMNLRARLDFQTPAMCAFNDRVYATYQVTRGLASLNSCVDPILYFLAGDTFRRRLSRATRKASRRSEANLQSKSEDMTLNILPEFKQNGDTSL
Summary of the method: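 Filtration scintillation readout of radioligand displacement on U937 extract, measured 1 h post-dosing. Single 25 uM duplicate screen, then singleton concentration series to 50 uM for chemicals passing threshold; DMSO as baseline.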

Q: Which results are given for `O=C(O)c1ccc2c(c1)nc(C(=O)NC1CCN(C3CC3)CC1)n2Cc1cc(-c2ccc(Cl)s2)on1`?
A: outcome [1]: inactive; outcome [2]: inactive

Q: `CCN(CC)C(=S)SSC(=S)N(CC)CC` was tested. Which AC50 [3] did it give?
A: Its AC50 is 1.35 µM (active).

Q: What about the AC50 [4] of the same compound?
A: The AC50 was 14 µM (active).

Q: What does the source list for `CCn1nc(C)c2c1C(=O)NCC(c1ccc(O)cc1)=N2`?
A: outcome [3]: inactive; AC50 [5]: 14.4 µM (active); outcome [2]: inactive

Q: How did the AC50 [5] turn out when `CC(C)C(=O)Nc1ccc([N+](=O)[O-])c(C(F)(F)F)c1` was run?
A: Its AC50 is 4.96 µM (active).

Q: What about the outcome [6] of the same compound?
A: Its outcome is “inactive”.

Q: For `CCCCCCCCN(C)C`, which AC50 [7] is on record?
A: Its AC50 is 16.7 µM (active).

Q: `O=S(=O)(O)c1ccc(N=Nc2c(O)ccc3cc(S(=O)(=O)O)ccc23)cc1` was tested. Which AC50 [2] did it give?
A: Its AC50 is 12.4 µM (active).

Q: For `Cc1ncc([C@@H](CCCCCCc2ccc3c(n2)NCCC3)CC(=O)O)cn1`, which outcome [1] is on record?
A: Its outcome is “inactive”.

Q: Which results are given for `CCCCCCCC/C=C\CCCCCCCC(=O)OC[C@@H](O)[C@H]1OC[C@H](O)[C@H]1O`?
A: outcome [8]: inactive; AC50 [5]: 25 µM (active)

Q: How did the AC50 [9] turn out when `CCCOc1ccc(S(=O)(=O)N2CCN(CC)CC2)cc1-c1nc2c(CC)n(Cc3ccccn3)nc2c(=O)[nH]1` was run?
A: The AC50 was 6.42 µM (active).

Q: What does the source list for `OCc1c[nH]c2ccccc12`?
A: AC50 [3]: 19.7 µM (active); outcome [5]: inactive

Q: `CC[C@H](C)C(=O)O[C@H]1C[C@H](O)C=C2C=C[C@H](C)[C@H](CC[C@@H](O)C[C@@H](O)CC(=O)O)[C@H]21` was tested. Which outcome [5] did it give?
A: The outcome was “inactive”.

Q: With `COc1cc2c(c(OC)c1OC)-c1ccc(OC)c(=O)cc1[C@@H](NC(C)=O)CC2` as the compound, how does the AC50 [9] read?
A: The AC50 was 17.1 µM (active).

Q: How did the outcome [3] turn out when `CCCCCCCCCC` was run?
A: The outcome was “inactive”.

Q: What about the outcome [9] of the same compound?
A: Its outcome is “inactive”.

Q: For `Cc1nccn1-c1ccc(Sc2cccc(C3(C(N)=O)CCOCC3)c2)cc1`, which AC50 [9] is on record?
A: Its AC50 is 15.8 µM (active).

Q: How did the outcome [5] turn out when `Cc1cccc(O)c1C` was run?
A: Its outcome is “inactive”.

Q: Which outcome [2] does the source give for `CCCCCCCC1CCC(=O)O1` (stereo not given) here?
A: Its outcome is “inactive”.

Q: How did the outcome [8] turn out when `CCCCCCCCCCCCCCCCOS(=O)(=O)O` was run?
A: Its outcome is “inactive”.

Q: What about the AC50 [1] of the same compound?
A: The AC50 was 3.9 µM (active).

Q: What about the AC50 [10] of the same compound?
A: The AC50 was 5.47 µM (active).

Q: And the AC50 [5]?
A: The AC50 was 12.5 µM (active).

Q: Which outcome [5] does the source give for `CCCCOC(=O)c1ccccc1` here?
A: Its outcome is “inactive”.

Q: How did the outcome [4] turn out when `OCCOCCOCCO` was run?
A: The outcome was “inactive”.

Q: For `C=CCc1cc(S(=O)(=O)c2ccc(O)c(CC=C)c2)ccc1O`, which AC50 [3] is on record?
A: The AC50 was 20.6 µM (active).

Q: What about the AC50 [1] of the same compound?
A: The AC50 was 15.5 µM (active).

Q: And the AC50 [5]?
A: The AC50 was 6.66 µM (active).

Q: And the outcome [4]?
A: Its outcome is “inactive”.

Q: And the AC50 [9]?
A: Its AC50 is 20 µM (active).

Q: `NNC(=O)c1ccncc1` was tested. Which AC50 [3] did it give?
A: Its AC50 is 2.18 µM (active).

Q: Which AC50 [3] does the source give for `c1ccc(C(O[C@@H]2CCCN(CCc3ccc4c(c3)OCO4)C2)c2ccccc2)cc1` here?
A: The AC50 was 5.79 µM (active).

Q: What about the AC50 [1] of the same compound?
A: The AC50 was 19.4 µM (active).

Q: What about the AC50 [2] of the same compound?
A: Its AC50 is 9.62 µM (active).

Q: For `COc1cc(C(C)C)c2c(c1)S(=O)(=O)N(COc1cc(=O)n3cccc(OCCN4CCCCC4)c3n1)C2=O`, which AC50 [8] is on record?
A: Its AC50 is 0.84 µM (active).
